Data on 100 compounds can be found in PubChem BioAssay AID1016 (Sanford-Burnham Center for Chemical Genomics, 2008).

Hit rate of the full screen: of about 200,000 compounds, about 330 (0.17%) were called active. Many of the other results were omitted from the sample, so actives are more common in it than they were. A number with no mark means an inactive call.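 How the source made its calls: active means activation factor of 2 or more at 20 µM, a signal rise over negative controls twice the positive control's; inactive means the rest.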

The test system of the test is alkaline phosphatase, intestinal [Bos taurus]. Kind of test: bovine intestinal alkaline phosphatase activators, primary screen, biochemical, bovine IAP, CDP-star luminescence (AID 1016). The note with it: purified bovine IAP, 30 min, at 20 µM, stronger effect = higher value, fold of DMSO-control signal, blank-subtracted.
Regarding `O=C1c2ccccc2NC(c2ccccc2O)N1NS(=O)(=O)c1ccccc1` (stereo not given), the activation factor was 1. As for `CC(=O)N/C(=C/c1ccc(OC(F)F)cc1)C(=O)O`, the activation factor is 1. Turning to `CCCNC(=S)N1CCCC(c2nc3ccccc3[nH]2)C1` (stereo not given), the activation factor is 1.1. Take `C/C(Cc1ccccc1)=N\NC(=O)CNC(=O)c1cccc(Br)c1`: the activation factor is 0.9.

On to `C=CCc1cccc2cc(C(=O)NC3CCCC3)c(=O)oc12`, for which the activation factor was 0.9.

On to `COc1ccccc1NC(=O)CN1CCN(S(=O)(=O)c2ccc(Br)cc2)CC1`, for which the activation factor was 1. Then `CC(NC(=S)Nc1ccc(OC(F)F)cc1)c1ccc(F)cc1` (stereo not given), with 0.8. For `Cc1ccccc1NC(=O)c1ccc(COc2ccc3c(C)cc(=O)oc3c2)cc1`, the activation factor is 1. For the compound `CCOC(=O)c1nn(-c2ccccc2F)c2nc(Nc3ccccc3)cc(=O)n12`, the activation factor is 1. For `COc1ccc(-c2nc(N)sc2C2(O)C(=O)Nc3c(Br)cc(F)cc32)cc1OC` (stereo not given), the activation factor was 1. Consider `CC(=O)Nc1ccccc1OC(=O)N1CCOCC1`, for which the activation factor was 0.9.

As to `O=C(O)c1ccc2c3c(cccc13)C(=O)N(OS(=O)(=O)c1ccccc1)C2=O`, the activation factor was 1.3.

`CCNS(=O)(=O)c1ccc(NC(=O)Nc2cccc(C(F)(F)F)c2)cc1`: the activation factor is 0.6. Then `CCOC(=O)Cn1c(-c2cccnc2Cl)nc2ccccc21`, with 1. For `O=C(O)c1n[nH]nc1-c1ccccc1` the value was 0.9; for `CCCC1OC23CCCCC2C(C#N)(C#N)C1(C#N)C(=N)O3` (stereo not given), 1.1; for `CC(C)OC(=O)CN1CCN(c2ccc(Cl)cc2)CC1`, 1.1. Regarding `COCCNC(=O)/C(C#N)=C/c1nc(N(C)C)n(-c2ccc(F)cc2)c1Cl`, the activation factor was 1. For the compound `CCOC(=O)COc1cc(O)c2c(=O)cc(-c3ccccc3)oc2c1`, the activation factor is 1.1. On to `Cc1ccc(S(=O)(=O)C2C(=O)NC3(C)CC2c2ccccc2O3)cc1` (stereo not given), for which the activation factor was 0.9.

As to `COc1ccc(F)c(-c2nc(CN3CCC(c4ccccc4)CC3)c(C)o2)c1`, the activation factor is 1.1. Take `COc1cc(OC)c(-n2cc(-c3ccc(Cl)cc3)[nH]c2=O)cc1Cl`: the activation factor was 1. For the compound `CN(c1ccccc1)S(=O)(=O)c1cccc(NC(=O)Cc2c(F)cccc2Cl)c1`, the activation factor was 0.9.

With `C=CCC(CC=C)(C(N)=O)c1ccccc1`, the activation factor was 1. Then `Cc1cc(Br)ccc1SCC(=O)OCC(=O)NCc1ccc2c(c1)OCO2`, with 0.8. Then `COCCn1c(=NC(=O)c2ccccc2[N+](=O)[O-])sc2cc(S(C)(=O)=O)ccc21`, with 1.2. Regarding `Cc1c(Br)ccc(NC(=O)COc2ccccc2C(N)=O)c1C`, the activation factor is 0.9.

`Cc1cc(C)nc(-n2ncc3c2CC(c2ccc(C(C)C)cc2)CC3=O)n1` (stereo not given): the activation factor is 0.8.

`COc1ccc(C2/C(=C(/O)c3ccccc3)C(=O)C(=O)N2c2ncccn2)cc1OC` (stereo not given): the activation factor is 1. In the case of `O=C(N/N=C/c1cccc([N+](=O)[O-])c1)C1CC(=O)N(c2ccc(Br)cc2)C1` (stereo not given), the activation factor is 0.7. Take `Oc1c(C(c2ccccn2)N2CCOCC2)ccc2cccnc12` (stereo not given): the activation factor was 2 (active). Then `O=C(CNC(=O)c1cc(=O)[nH]c2ccccc12)Nc1ccc(F)c(F)c1`, with 0.9; and `COc1cc2c(cc1NC(=O)CN1CCN(S(=O)(=O)c3ccc(F)cc3)CC1)oc1ccccc12`, with 2 (active); and `CN(C)S(=O)(=O)c1cccc(NC(=O)COC(=O)C2(c3ccccc3F)CCCC2)c1`, with 1.1.

Regarding `NS(=O)(=O)c1ccc(NC(=O)COC(=O)c2ccco2)cc1`, the activation factor is 1. Consider `CCOC(=O)N1CCN(C(c2cccnc2)c2ccc3cccnc3c2O)CC1` (stereo not given), for which the activation factor was 1.3. For `COC(=O)C1=NN(c2ccccc2)C2C(=O)N(c3ccccc3OC)C(=O)C12` (stereo not given) the value was 0.9; for `N=c1c2c(-c3ccccc3)c(-c3ccccc3)n(Cc3ccccc3)c2ncn1CCCO`, 1.4; for `COc1cccc(N(Cc2nnc3n2CCCCC3)C(=O)Nc2ccccc2F)c1`, 1.1. As to `O=C(C(=O)N1CCc2ccccc2C1)c1c[nH]c2ccccc12`, the activation factor was 0.9. In the case of `C/C(=C\c1ccco1)CN1CCC(N2CCC(C(=O)N3CCOCC3)CC2)CC1`, the activation factor was 1.1. Consider `CC(=O)c1ccc(NC(=O)C(C)NCc2ccc(Cl)cc2)cc1` (stereo not given), for which the activation factor was 0.9. For the compound `CC(=O)Cn1ncc(N2CCOCC2)c(Br)c1=O`, the activation factor is 1.1.

Consider `Cc1ccc(N=C2NC(=O)c3cccc([N+](=O)[O-])c32)cc1`, for which the activation factor is 1.

Take `O=C(COc1ccc(-c2ccccc2)cc1)NN=C1CCCC1`: the activation factor is 1. For the compound `O=C(O)CSCC(=O)Nc1cccc(C(F)(F)F)c1`, the activation factor was 0.9. As to `Cc1ccccc1OCC(=O)Nc1nc(C)c(C(=O)N(C)C)s1`, the activation factor is 1. Take `Cc1sc2nc(COC(=O)C(NC(=O)c3ccc(Cl)cc3Cl)C(C)C)[nH]c(=O)c2c1C` (stereo not given): the activation factor was 0.7. Then `CC(=O)NC1=NN(C(C)=O)C(C)(c2ccc(C)cc2)S1` (stereo not given), with 0.9; and `O=C(Nc1cccn(Cc2ccccc2Cl)c1=O)NC1CCCCC1`, with 1; and `Cc1[nH]nc(SCC(=O)NCC(C)C)c1[N+](=O)[O-]`, with 1.2. As for `Cc1ccc(Cl)c(NC(=O)CN(C)CC(=O)Nc2ccc(F)c(F)c2F)c1Cl`, the activation factor is 1.3. With `CN(CCc1ccccn1)C(=O)CCC1CCCN(Cc2ccccc2OC(F)F)C1` (stereo not given), the activation factor is 1.1. Consider `COC(=O)c1cccc([N+](=O)[O-])c1CS(=O)(=O)c1ccc(C)cc1`, for which the activation factor was 0.8.

As for `Cc1c(NC(=O)CCC2CCCCC2)cc(C(=O)N2CCOCC2)cc1[N+](=O)[O-]`, the activation factor is 0.9. For `CCOC(=O)c1c(NC(=O)Cn2nc(C(F)(F)F)cc2C)sc2c1CCC2`, the activation factor is 1. `O=C(COC(=O)c1cccc(Br)c1)Nc1cccc2c1C(=O)c1ccccc1C2=O`: the activation factor is 0.8. `CC(NC(=O)c1ccc(N2CCNCC2)c([N+](=O)[O-])c1)C12CC3CC(CC(C3)C1)C2` (stereo not given): the activation factor is 1.1. Regarding `CC1(C)Cc2cccc(OCC(=O)N3CCN(c4ccc([N+](=O)[O-])cc4)CC3)c2O1`, the activation factor was 0.9. Then `Cc1ccc([N+](=O)[O-])c(OCCCNCC(C)O)c1` (stereo not given), with 1.

Consider `O=S(=O)(NCC1CCCO1)c1cnc(Cl)c(Cl)c1` (stereo not given), for which the activation factor is 1. Regarding `CCS(=O)(=O)c1ccc(O)c(NC(=O)COc2ccc(Cl)cc2)c1`, the activation factor was 1.

Consider `Cc1ccccc1CCN(CC(=O)NC1CCCCC1)C(=O)c1csnn1`, for which the activation factor is 1. With `CCCCC(CC)CNC(=O)C(=O)C1C(=O)Nc2ccccc21` (stereo not given), the activation factor was 0.9.

Regarding `CC(=O)c1sc(N/N=C/c2ccc(C(C)C)cc2)nc1C`, the activation factor is 0.9. On to `[O-][n+]1c2c(nn1-c1ccc(Cl)c(Cl)c1)-c1nonc1CC2`, for which the activation factor is 1.1. On to `CC(=O)N1CCN(S(=O)(=O)c2ccc(C)c([N+](=O)[O-])c2)C1C(C)C` (stereo not given), for which the activation factor is 1. Consider `COc1ccc(/C=N/NC(=O)CNC(=O)c2ccc(S(=O)(=O)N3CCCC3)cc2)c(OC)c1`, for which the activation factor is 1.1. On to `C/C(CC(=O)Nc1cccc(C(F)(F)F)c1)=N\NC(=O)C(=O)NCC(C)C`, for which the activation factor was 1.3. Take `CC1CN(C(=O)c2ccccc2NS(=O)(=O)c2cccc([N+](=O)[O-])c2)CC(C)O1` (stereo not given): the activation factor is 0.9. On to `CCCn1c(C(Cc2ccccc2)NC(=O)COC)nc2ccccc21` (stereo not given), for which the activation factor was 0.9. Consider `CC(Sc1nc(-c2ccccc2)cc(C(F)(F)F)n1)C(=O)Nc1ccc2c(c1)OCO2` (stereo not given), for which the activation factor was 0.9. For the compound `COCCNc1cc(NCCOC)c([N+](=O)[O-])cc1[N+](=O)[O-]`, the activation factor was 1.3.

As for `CC(C)C[C@H](NC(=O)Nc1cccc(C(F)(F)F)c1)C(=O)O`, the activation factor was 4.4 (active). For `COc1ccc(C2N=C(N)N=C(N)N2c2ccccc2)cc1OC` (stereo not given), the activation factor is 3 (active). For the compound `CCCN(CCC)CCCNC(=O)CNC(=O)c1nn(-c2ccc(OC)cc2)c(=O)c2ccccc12`, the activation factor was 1.1.

`OCCCN1c2ccccc2Nc2nnc(-c3ccccc3)cc21`: the activation factor is 9 (active). On to `CCn1c(SCC(=O)Nc2ccc3c(c2)OCCO3)nc2c(c1=O)SC(C)C2` (stereo not given), for which the activation factor was 1. With `COc1ccc(CCNC(=O)CSc2nnc3ccc(-c4ccncc4)nn23)cc1`, the activation factor was 1.1. With `CSc1ccc(C(=O)C2CCCN(C(=O)c3ccc(C)nc3)C2)cc1` (stereo not given), the activation factor was 1.

On to `Cc1ccc(-n2cnc3ncnc(-c4ccccc4)c32)cc1`, for which the activation factor is 1.1. Then `Clc1ccc(-c2nc3ccccn3c2CN2CCSCC2)cc1`, with 1; and `Cc1ccc(OCCCC(=O)NC(C)c2ccccc2)c(C)c1` (stereo not given), with 1.

In the case of `COc1ccc(-n2c(C)cc(C(=O)CN3C(=O)NC4(CCc5ccccc54)C3=O)c2C)cc1` (stereo not given), the activation factor was 1. Turning to `NS(=O)(=O)c1ccc(NC(=O)COC(=O)C2(c3ccc(F)cc3)CCCC2)cc1`, the activation factor is 2.7 (active). Turning to `Fc1ccccc1Cc1ccc(Cl)nn1`, the activation factor was 0.9. As to `COc1ccccc1Nc1nc(N)nc(CN(C)C2CCCCC2)n1`, the activation factor is 0.9.

For `CCN(CC(=O)NC(=O)NCc1ccccc1)Cc1nc2ccccc2c(=O)[nH]1`, the activation factor was 1.5. On to `CN(C)c1ccc(NC(=O)CSc2n[nH]c(-c3ccco3)n2)cc1`, for which the activation factor was 1. With `CC(=O)NCCC(=O)Nc1cc(S(=O)(=O)N2CCOCC2)ccc1N1CCOCC1`, the activation factor was 1. Consider `CN(C)c1ccc(/C=N/NC(=O)c2ccc(Cn3cc(Br)cn3)o2)cc1`, for which the activation factor is 1. Turning to `CS(=O)(=O)n1nc(-c2ccco2)nc1N`, the activation factor was 1.2. `CC(C)CC(CO)N1CCN(C(=O)c2ccc(Cl)cc2Cl)CCC1=O` (stereo not given): the activation factor was 1.2.

Regarding `Cc1cc(/C=C2/C(=N)N3C(=NC2=O)SN=C3S(C)(=O)=O)c(C)n1-c1ccccc1`, the activation factor is 1.1. For `Cc1cccc(CSc2nnc(C)c(=O)n2N)c1` the value was 1.1. Then `Cc1ccccc1C1=NC(C(F)(F)F)(C(F)(F)F)c2c(n(-c3ccc(F)cc3)c(=O)[nH]c2=O)N1`, with 0.9. Take `CCc1nnc(NC(=O)C2CC(=O)N(c3ccc4c(c3)OCCO4)C2)s1` (stereo not given): the activation factor was 0.4. With `CCOC(=O)C1(Cc2cccc(OC)c2)CCN(C(C)COC)CC1` (stereo not given), the activation factor was 1. `COc1ccc(/C=N/n2c(C)cc(C)cc2=O)cc1`: the activation factor is 1.2.

`COc1ccccc1NC1=NC(c2ccc(Cl)cc2)N=C(N)N1` (stereo not given): the activation factor is 2.7 (active).
